Experimental data taken from the supplement of paper PMC11732987, “Enantioselective OTUD7B fragment discovery through chemoproteomics screening and high-throughput optimisation” (Communications Chemistry, 2025).

Key:
Assay in all cases: log2 ratio of Biotin-Ahx-Ub-VS probe labelling (fragment/DMSO); higher = less target engagement (more negative = stronger competition), active = hit call of the paper (q ≤ 0.05, log2 ratio ≤ -1)
Conditions in all cases: compound concentration: 200 uM; treatment time: 3 h
USP9X = USP9X (UniProt Q93008)
How it was run: (§1)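 HEK293T lysate in Tris/CHAPS/IGEPAL buffer with protease inhibitors (495 µg per sample) was given fragment at 200 µM or vehicle for 3 h, in triplicate. It then received Biotin-Ahx-Ub-VS at 0.5 µM final for 1 h. Labelled DUBs were NeutrAvidin-enriched, digested with LysC and trypsin, and run by diaPASEF LC-MS/MS. Values are average log2 fragment/vehicle ratios by unpaired t-test on global-median-normalised Spectronaut quantities of proteins with ≥2 unique peptides.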

UniProt O00487 = target: UniProt O00487
How it was run: as §1

UniProt O00507 = target: UniProt O00507
How it was run: as §1

UniProt P51784 = target: UniProt P51784
How it was run: as §1

UniProt Q5T2D3 = target: T1, UniProt Q5T2D3
T1 sequence (whole entry): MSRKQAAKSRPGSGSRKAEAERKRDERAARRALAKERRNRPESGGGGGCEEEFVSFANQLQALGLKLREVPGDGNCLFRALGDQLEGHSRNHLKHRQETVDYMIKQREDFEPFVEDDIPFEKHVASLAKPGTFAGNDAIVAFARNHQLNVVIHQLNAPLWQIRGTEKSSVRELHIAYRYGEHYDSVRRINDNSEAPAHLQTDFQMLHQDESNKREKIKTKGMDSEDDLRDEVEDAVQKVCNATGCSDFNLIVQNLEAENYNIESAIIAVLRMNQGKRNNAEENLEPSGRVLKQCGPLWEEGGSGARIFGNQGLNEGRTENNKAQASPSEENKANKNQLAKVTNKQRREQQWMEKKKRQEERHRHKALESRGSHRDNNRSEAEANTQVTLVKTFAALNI
How it was run: as §1

UniProt Q8TE49 = target: T2, UniProt Q8TE49
T2 sequence (whole entry): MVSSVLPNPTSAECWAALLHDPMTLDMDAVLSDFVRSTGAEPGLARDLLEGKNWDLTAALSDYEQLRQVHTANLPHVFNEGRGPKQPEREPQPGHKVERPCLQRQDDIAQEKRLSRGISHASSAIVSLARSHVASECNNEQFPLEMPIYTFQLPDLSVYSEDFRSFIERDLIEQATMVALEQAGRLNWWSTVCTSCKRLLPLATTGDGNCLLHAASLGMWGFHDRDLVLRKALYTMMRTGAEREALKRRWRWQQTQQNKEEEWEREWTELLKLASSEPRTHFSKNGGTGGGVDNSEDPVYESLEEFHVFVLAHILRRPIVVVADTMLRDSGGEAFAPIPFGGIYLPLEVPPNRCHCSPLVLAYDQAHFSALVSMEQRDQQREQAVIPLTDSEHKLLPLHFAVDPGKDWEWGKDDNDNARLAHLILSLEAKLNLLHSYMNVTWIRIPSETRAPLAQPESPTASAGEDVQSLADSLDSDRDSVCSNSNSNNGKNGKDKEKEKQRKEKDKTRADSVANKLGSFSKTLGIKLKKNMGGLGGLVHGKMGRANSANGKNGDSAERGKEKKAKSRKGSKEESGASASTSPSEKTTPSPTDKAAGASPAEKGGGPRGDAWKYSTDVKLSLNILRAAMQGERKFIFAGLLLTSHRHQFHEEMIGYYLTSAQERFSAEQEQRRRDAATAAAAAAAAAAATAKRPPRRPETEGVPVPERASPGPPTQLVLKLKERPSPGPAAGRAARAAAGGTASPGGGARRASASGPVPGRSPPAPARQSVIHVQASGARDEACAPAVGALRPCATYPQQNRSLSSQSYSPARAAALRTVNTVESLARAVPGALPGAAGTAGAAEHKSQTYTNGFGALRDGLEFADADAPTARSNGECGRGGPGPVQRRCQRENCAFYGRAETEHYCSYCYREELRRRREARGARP
How it was run: as §1

UniProt Q9P2H5 = target: T3, UniProt Q9P2H5
T3 sequence (whole entry): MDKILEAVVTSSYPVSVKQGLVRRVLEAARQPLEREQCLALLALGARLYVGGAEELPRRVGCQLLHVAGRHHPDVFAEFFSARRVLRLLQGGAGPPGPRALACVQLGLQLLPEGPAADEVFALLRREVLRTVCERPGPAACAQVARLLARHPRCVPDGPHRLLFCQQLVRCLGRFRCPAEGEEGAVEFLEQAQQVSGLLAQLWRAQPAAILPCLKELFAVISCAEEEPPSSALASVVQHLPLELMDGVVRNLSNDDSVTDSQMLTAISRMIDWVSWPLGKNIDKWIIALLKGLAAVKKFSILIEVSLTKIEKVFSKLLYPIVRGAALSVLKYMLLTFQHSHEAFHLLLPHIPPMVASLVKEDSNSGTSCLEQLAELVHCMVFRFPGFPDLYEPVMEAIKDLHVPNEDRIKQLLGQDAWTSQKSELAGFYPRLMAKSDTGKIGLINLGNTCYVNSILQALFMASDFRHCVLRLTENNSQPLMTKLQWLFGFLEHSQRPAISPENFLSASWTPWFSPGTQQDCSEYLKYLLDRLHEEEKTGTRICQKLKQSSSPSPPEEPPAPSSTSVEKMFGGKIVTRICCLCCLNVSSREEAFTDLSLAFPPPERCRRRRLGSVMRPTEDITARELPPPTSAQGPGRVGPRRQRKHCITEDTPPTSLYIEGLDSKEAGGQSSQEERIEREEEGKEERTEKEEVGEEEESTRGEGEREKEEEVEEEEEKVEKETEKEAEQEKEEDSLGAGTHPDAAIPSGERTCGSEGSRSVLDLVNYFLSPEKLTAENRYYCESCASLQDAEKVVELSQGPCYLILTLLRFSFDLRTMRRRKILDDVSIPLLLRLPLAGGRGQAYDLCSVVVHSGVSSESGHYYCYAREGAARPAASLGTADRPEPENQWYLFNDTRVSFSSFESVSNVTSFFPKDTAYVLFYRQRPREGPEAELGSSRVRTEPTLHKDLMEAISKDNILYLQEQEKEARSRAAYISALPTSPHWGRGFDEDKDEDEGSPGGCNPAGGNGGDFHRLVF
How it was run: as §1

UniProt Q9UGI0 = target: T4, UniProt Q9UGI0
T4 sequence (whole entry): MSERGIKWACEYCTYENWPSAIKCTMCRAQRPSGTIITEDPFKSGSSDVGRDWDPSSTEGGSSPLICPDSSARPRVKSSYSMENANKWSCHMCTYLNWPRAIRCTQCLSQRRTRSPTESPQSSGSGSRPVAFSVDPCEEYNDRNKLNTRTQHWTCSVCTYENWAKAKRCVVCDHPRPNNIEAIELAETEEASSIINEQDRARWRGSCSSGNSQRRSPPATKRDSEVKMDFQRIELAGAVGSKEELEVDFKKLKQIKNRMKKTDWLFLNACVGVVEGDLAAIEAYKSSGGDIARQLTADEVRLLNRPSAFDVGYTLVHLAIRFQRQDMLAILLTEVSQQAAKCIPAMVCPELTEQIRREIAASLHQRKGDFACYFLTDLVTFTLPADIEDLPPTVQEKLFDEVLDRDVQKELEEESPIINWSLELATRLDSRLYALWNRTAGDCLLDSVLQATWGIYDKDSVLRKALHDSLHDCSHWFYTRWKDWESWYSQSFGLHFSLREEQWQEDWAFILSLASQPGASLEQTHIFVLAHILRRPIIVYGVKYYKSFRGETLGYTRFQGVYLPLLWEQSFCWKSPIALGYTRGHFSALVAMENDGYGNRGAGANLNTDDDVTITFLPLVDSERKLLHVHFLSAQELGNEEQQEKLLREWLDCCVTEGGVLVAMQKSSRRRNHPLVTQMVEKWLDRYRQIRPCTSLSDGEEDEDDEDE
How it was run: as §1

YOD1 = target: T5, YOD1 (UniProt Q5VVQ6)
T5 sequence (whole entry): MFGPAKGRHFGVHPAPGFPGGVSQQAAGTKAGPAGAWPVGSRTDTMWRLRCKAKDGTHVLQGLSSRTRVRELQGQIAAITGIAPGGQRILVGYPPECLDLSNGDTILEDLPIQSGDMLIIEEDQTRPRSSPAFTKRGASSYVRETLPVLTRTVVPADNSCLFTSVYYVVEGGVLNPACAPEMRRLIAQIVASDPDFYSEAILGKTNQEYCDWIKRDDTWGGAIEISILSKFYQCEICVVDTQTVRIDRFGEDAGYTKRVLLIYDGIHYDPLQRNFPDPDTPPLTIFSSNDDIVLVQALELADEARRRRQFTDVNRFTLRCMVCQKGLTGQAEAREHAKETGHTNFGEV
How it was run: as §1

Measured: log2 ratio of Biotin-Ahx-Ub-VS probe labelling

Sequence of UniProt O00507 (O00507 whole entry): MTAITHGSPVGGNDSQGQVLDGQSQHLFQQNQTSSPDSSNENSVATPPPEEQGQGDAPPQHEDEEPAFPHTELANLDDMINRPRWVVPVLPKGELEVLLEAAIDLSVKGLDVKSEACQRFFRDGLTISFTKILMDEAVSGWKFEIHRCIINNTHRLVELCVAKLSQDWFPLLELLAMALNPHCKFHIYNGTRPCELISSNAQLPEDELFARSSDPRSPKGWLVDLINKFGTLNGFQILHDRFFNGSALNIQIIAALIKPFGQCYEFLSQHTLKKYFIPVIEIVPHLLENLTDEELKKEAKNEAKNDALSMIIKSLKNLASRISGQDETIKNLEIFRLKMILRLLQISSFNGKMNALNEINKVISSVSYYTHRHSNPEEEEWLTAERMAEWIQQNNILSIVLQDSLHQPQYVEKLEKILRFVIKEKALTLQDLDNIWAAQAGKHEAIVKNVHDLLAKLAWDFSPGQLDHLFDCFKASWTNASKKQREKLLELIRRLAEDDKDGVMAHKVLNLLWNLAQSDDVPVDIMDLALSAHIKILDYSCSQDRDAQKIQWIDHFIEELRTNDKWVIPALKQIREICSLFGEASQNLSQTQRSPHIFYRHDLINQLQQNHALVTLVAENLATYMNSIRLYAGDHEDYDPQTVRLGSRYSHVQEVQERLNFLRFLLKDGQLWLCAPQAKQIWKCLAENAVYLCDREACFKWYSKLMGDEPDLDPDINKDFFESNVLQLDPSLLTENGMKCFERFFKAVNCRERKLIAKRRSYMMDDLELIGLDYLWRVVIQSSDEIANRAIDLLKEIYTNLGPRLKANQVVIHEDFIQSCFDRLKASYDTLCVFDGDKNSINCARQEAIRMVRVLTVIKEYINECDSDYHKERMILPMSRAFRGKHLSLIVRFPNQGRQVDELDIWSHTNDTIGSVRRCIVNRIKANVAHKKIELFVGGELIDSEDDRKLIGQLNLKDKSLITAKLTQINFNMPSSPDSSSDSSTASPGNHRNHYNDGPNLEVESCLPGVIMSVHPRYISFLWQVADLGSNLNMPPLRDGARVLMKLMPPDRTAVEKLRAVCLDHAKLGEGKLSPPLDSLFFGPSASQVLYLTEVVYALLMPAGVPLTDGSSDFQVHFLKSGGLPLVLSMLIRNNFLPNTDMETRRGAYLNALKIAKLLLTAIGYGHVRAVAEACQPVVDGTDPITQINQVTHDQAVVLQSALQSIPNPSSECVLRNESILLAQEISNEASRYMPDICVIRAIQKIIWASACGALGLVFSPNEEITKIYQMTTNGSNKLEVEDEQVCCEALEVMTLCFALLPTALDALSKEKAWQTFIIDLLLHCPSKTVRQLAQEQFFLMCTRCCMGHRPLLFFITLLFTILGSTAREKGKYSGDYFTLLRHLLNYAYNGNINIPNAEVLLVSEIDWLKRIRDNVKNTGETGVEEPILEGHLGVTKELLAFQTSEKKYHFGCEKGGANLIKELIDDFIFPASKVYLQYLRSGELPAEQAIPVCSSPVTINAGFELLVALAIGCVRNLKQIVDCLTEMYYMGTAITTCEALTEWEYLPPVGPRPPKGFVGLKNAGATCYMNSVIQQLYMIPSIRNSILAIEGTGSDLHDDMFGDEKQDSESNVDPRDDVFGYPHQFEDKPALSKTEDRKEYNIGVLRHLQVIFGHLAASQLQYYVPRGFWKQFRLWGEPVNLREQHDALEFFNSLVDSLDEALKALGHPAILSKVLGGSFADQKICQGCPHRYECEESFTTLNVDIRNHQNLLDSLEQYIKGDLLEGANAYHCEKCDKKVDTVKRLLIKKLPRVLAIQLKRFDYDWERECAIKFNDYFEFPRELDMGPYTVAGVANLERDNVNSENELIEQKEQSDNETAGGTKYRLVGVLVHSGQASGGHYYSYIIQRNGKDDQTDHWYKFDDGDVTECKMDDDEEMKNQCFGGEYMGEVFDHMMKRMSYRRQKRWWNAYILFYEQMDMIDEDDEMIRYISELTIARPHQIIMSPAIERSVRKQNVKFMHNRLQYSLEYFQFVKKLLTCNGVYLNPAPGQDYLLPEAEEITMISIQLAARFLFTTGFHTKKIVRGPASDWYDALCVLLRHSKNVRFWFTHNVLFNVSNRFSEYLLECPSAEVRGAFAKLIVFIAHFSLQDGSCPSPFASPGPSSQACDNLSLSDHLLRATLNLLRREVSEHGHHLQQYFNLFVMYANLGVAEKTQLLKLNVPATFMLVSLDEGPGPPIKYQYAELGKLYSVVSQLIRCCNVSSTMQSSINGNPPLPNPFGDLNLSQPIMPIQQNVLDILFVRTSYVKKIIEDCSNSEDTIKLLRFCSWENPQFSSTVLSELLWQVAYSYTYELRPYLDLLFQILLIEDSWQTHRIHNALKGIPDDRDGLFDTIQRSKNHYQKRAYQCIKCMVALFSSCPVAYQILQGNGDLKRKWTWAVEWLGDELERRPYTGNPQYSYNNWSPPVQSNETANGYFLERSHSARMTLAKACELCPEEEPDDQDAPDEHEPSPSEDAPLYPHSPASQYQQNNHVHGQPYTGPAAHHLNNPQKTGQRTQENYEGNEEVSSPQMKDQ
Sequence of USP9X (Q93008 whole entry, the tested form may be a part): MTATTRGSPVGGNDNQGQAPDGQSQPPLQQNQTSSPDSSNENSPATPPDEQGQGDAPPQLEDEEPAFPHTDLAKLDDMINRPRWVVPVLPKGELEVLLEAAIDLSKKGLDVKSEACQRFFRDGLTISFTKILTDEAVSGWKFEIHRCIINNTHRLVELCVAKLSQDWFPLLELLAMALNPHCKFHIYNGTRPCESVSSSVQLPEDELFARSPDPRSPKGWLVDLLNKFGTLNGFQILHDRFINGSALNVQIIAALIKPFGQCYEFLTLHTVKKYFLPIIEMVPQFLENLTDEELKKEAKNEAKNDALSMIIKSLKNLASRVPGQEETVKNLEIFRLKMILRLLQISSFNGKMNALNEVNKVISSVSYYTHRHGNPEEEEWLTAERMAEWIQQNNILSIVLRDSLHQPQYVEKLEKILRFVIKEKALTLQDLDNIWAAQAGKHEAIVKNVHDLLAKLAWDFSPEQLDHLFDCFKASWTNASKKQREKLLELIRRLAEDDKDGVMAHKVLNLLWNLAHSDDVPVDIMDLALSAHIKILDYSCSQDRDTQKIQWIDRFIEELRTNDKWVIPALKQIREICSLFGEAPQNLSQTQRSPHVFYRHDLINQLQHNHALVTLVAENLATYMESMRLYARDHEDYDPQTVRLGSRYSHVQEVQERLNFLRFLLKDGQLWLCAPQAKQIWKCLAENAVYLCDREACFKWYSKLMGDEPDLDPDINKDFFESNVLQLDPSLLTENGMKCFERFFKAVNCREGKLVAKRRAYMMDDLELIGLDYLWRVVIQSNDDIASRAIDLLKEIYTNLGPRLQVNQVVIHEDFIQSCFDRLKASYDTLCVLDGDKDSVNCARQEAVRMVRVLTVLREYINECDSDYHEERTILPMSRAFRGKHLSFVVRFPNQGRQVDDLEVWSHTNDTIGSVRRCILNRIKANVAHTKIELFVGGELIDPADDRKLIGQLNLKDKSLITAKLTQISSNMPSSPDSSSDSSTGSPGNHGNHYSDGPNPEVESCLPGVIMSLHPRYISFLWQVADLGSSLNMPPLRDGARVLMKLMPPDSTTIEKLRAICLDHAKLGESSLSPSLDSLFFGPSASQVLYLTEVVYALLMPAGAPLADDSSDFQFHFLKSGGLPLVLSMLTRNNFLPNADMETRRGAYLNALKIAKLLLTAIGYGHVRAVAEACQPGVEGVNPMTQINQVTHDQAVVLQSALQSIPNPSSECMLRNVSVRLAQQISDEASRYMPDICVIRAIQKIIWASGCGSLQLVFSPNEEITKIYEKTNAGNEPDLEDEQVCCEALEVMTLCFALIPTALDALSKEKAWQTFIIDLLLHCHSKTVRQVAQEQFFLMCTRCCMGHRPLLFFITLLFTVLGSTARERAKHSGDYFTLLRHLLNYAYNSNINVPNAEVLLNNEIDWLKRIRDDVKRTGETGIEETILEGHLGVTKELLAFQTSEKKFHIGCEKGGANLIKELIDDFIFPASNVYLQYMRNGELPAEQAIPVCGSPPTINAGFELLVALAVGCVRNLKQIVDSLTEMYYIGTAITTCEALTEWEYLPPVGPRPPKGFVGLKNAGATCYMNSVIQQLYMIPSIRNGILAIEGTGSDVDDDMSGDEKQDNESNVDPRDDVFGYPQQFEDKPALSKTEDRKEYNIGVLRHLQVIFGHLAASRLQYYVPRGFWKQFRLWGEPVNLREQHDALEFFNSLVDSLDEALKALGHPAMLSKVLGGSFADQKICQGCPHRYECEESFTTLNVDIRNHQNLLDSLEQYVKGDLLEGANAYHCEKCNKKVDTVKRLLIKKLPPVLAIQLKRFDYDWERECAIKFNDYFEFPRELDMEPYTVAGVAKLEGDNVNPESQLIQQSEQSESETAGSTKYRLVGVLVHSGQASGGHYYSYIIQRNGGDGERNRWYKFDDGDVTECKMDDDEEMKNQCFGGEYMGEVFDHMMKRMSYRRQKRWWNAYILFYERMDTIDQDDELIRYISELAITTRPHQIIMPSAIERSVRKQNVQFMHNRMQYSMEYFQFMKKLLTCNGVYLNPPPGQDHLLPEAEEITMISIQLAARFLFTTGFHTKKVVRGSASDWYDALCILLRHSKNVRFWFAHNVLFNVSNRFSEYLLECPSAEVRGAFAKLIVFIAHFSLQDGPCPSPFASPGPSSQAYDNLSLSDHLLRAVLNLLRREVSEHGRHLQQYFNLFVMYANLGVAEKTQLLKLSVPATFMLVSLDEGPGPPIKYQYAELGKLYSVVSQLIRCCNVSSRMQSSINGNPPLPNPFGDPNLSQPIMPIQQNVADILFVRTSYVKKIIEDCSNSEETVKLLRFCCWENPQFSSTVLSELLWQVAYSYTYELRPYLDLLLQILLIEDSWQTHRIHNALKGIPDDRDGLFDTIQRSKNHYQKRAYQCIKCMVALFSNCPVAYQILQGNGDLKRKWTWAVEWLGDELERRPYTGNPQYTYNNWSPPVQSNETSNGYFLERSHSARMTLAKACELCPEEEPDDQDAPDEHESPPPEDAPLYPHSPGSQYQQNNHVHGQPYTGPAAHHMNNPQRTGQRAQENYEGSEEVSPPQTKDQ

Cl.O=C(CCl)N1CC(c2ccc(Br)cn2)C1
inactive: USP9X -0.297 | UniProt O00487 -0.285 | UniProt O00507 -0.573 | UniProt P51784 -0.0636 | UniProt Q5T2D3 -0.282 | UniProt Q8TE49 -0.974 | UniProt Q9P2H5 -0.175 | UniProt Q9UGI0 -0.897 | YOD1 -0.229
